Compound activity deposited in PubChem BioAssay by NMMLSC.
RGS16-Gao HTS = modulates binding between human RGS16 and Galphao; O15492+P09471; bead-based flow cytometry RGS16-Galphao binding, fluorescence; actives lie on both sides; binding response (% of control), % at 10 µM; hit rate 0.38% among 220,000; AID 1441;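 note: Galphao activated by GDP with aluminum fluoride before binding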
Target sequence (O15492 whole entry, looked up): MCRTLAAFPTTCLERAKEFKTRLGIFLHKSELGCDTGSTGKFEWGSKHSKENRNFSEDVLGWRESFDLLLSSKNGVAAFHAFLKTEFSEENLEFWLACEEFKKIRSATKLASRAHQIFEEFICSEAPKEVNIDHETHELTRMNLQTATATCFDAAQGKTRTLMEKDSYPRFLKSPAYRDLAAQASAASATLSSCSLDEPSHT
Target sequence (P09471 whole entry, looked up): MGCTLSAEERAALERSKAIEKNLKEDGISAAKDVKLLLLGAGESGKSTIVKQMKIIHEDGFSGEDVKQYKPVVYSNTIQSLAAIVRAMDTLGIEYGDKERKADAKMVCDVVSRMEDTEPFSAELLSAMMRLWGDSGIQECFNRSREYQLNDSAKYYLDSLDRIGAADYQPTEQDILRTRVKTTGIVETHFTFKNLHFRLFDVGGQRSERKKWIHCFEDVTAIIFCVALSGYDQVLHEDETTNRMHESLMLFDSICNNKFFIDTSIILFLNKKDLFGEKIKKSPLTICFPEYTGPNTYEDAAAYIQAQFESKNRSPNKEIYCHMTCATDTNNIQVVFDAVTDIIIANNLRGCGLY
GSH fluor = GSH bead compound fluorescence profile. GSH beads flow cytometry, compound fluorescence 488/530 nm; active compounds read high. fluorescence (KMESF) at 10 µM. hit rate 0.25% among 190,000. AID 1776; in the data active = fluorescence above about 89;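 note: glutathione beads carrying GST-tagged Bcl family fusion proteins plus one bare bead set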
RGS7-Gao reg = human RGS7-Galphao interaction regulation; P09471; Multiplexed bead flow cytometry, RGS7-Galphao binding; actives lie on both sides; binding response (% of control), % at 10 µM; hit rate 0.35% among 220,000; AID 1439; in the data active = binding response below about 49% or above about 150%; inconclusive = no clear call, values can overlap the other calls; inactive = in between;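 note: fluorescent Galphao held in activated GDP-AlF4 state binding bead-coupled RGS7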
Target sequence (P09471 whole entry, looked up): as above
Avidin bead fluor = avidin bead compound fluorescence profile. Avidin beads, compound fluorescence 488/530 nm, flow cytometry; active compounds read high. hit rate 0.38% among 220,000. fluorescence (KMESF) at 10 µM; in the data active = fluorescence above about 47
RGS8-Gao = regulators of human RGS8-Galphao interaction; P09471; multiplexed bead flow cytometry, RGS8-Galphao binding; actives lie on both sides; response (percent of control binding), % at 10 µM; hit rate 0.34% among 220,000; in the data active = response below about 60% or above about 140%; inactive = in between;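 note: Galphao activated as the GDP aluminium fluoride complex binding bead-coupled RGS8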
RGS4-Gao reg = human RGS4-Galphao interaction regulation; P09471; Multiplexed bead flow cytometry, RGS4-Galphao binding; actives lie on both sides; binding response (% of control), % at 10 µM; hit rate 0.33% among 220,000; in the data active = binding response below about 49% or above about 150%; inactive = in between;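 note: fluorescent Galphao activated with aluminum fluoride binding bead-coupled RGS4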
RGS-Gao = regulators of human RGS4-Galphao interaction | AID 1504 | multiplexed bead flow cytometry, RGS–Galpha-o binding | shares compounds with RGS16-Gao HTS | RGS4–Galpha-o binding response, % at 10 µM | hit rate 99% among 1,600;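 note: fluorescently labeled Galpha-o bound to GDP with aluminium fluoride binding biotinylated RGS beads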
Biotin-avidin = counter-screen: compounds disrupting biotin binding to avidin beads | streptavidin beads, fluorescein-biotin binding, flow cytometry | 1,700 tested, under 10 active | shares compounds with RGS16-Gao HTS | inhibition, % at 10 µM;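 active = inhibition above 50%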;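 note: median green fluorescence of gated singlet beads compared with DMSO control wells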
RGS8-Gao single = confirmation of regulators of human RGS8-Galphao interaction; shares compounds with RGS16-Gao HTS; bead-based flow cytometry RGS8-Galphao binding, fluorescence; actives lie on both sides; binding response (% of control), % at 10 µM; hit rate 3% among 1,700; in the data active = binding response below about 72% or above about 130%; inactive = in between;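 note: Galphao activated as GDP AlF4 complex before binding bead RGS8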
RGS7-Gao single = confirmation of regulators of human RGS7-Galphao interaction; shares compounds with RGS16-Gao HTS; bead-based flow cytometry RGS7-Galphao binding; actives lie on both sides; response (percent of control binding), % at 10 µM; hit rate 7.8% among 1,700; AID 1837; in the data active = response below about 75% or above about 130%; inactive = in between;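 note: fluorescent Galphao activated with GDP and aluminum fluoride binding bead-coupled RGS7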
RGS16-Gao conf = RGS16-Galphao interaction regulation, single point confirmation; shares compounds with RGS16-Gao HTS; bead-based flow cytometry, RGS16-Galphao binding; actives lie on both sides; response (% of control binding), % at 10 µM; hit rate 4% among 1,700; AID 1838; in the data active = response below about 74% or above about 130%; inactive = in between;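 note: Galphao activated as the GDP aluminium fluoride complex binding bead-coupled RGS16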
RGS4-Gao confirm = RGS4-Galphao interaction regulation, single point confirmation. shares compounds with RGS16-Gao HTS. RGS4-Galphao binding, multiplexed bead flow cytometry; actives lie on both sides. binding response (% of control), % at 10 µM. hit rate 4% among 1,700. AID 1840; in the data active = binding response below about 74% or above about 130%; inactive = in between
RGS19-Gao conf = RGS19-Galphao interaction regulation, single point confirmation; bead-based flow cytometry RGS19-Galphao binding; actives lie on both sides; shares compounds with RGS16-Gao HTS; hit rate 5% among 1,700; response (percent of control binding), % at 10 µM; in the data active = response below about 50% or above about 160%; inactive = in between
Numbers stand for hits; [ ] = another dose, or the depositor's remark. Rows were chosen to be rich in hits. Some 1.2% of all compounds tested hit in one or more screens of this group. Unless noted, the rule behind the calls is not given here.

Screening Cc1[nH]c2ccccc2c1/C=N/NC(=S)NCc1ccccc1 returned RGS16-Gao HTS inactive, GSH fluor inactive, RGS7-Gao reg inconclusive, Avidin bead fluor inactive, RGS8-Gao inactive, RGS4-Gao reg 159.4[activator], Biotin-avidin inactive, RGS8-Gao single inactive, RGS7-Gao single 226.1[activator], RGS16-Gao conf 146.5[activator], RGS4-Gao confirm 164.9[activator] and RGS19-Gao conf 294.1[activator].
N#Cc1c(C(F)(F)F)cc(C2CC2)[nH]c1=O was read as RGS16-Gao HTS inactive, GSH fluor inactive, RGS7-Gao reg 184.4[activator], Avidin bead fluor 85, RGS8-Gao inactive, RGS4-Gao reg inactive, RGS-Gao 108.6, Biotin-avidin inactive, RGS8-Gao single inactive, RGS7-Gao single inactive, RGS16-Gao conf inactive, RGS4-Gao confirm inactive and RGS19-Gao conf inactive.
Cc1ccc(-n2c(C)nn(Cc3ccc([N+](=O)[O-])cc3)c2=O)cc1 was read as RGS16-Gao HTS inactive, GSH fluor inactive, RGS7-Gao reg inconclusive, Avidin bead fluor inactive, RGS8-Gao inactive and RGS4-Gao reg inactive.
Screening COCCCNC(=O)c1ccccc1Oc1ccccc1 returned RGS16-Gao HTS inactive, GSH fluor inactive, RGS7-Gao reg inactive, Avidin bead fluor inactive, RGS8-Gao inactive and RGS4-Gao reg inactive.
`CCOC(=O)c1cc(-c2cccs2)nc2c1c(C)nn2-c1ccccn1` gave RGS16-Gao HTS inactive, GSH fluor inactive, RGS7-Gao reg inactive, Avidin bead fluor inactive, RGS8-Gao inactive and RGS4-Gao reg inactive.
`CC(CCc1ccccc1)NC(=O)C1CCN(S(=O)(=O)N2CCOCC2)CC1` (stereo not drawn) gave RGS16-Gao HTS inactive, GSH fluor inactive, RGS7-Gao reg 167[activator], Avidin bead fluor inactive, RGS8-Gao 160[activator], RGS4-Gao reg 180[activator], Biotin-avidin inactive, RGS8-Gao single inactive, RGS7-Gao single inactive, RGS16-Gao conf inactive, RGS4-Gao confirm inactive and RGS19-Gao conf inactive.
`O=C1CC(SC(=Nc2ccccc2)Nc2ccccc2)C(=O)N1c1ccc(Cl)cc1` (stereo not drawn) gave RGS16-Gao HTS inactive, GSH fluor inactive, RGS7-Gao reg inactive, Avidin bead fluor inactive, RGS8-Gao inactive and RGS4-Gao reg inactive.
For Cc1ccc(-c2cc(C(F)(F)F)c(C#N)c(=O)[nH]2)cc1 the results were RGS16-Gao HTS inactive, GSH fluor inactive, RGS7-Gao reg inactive, Avidin bead fluor inactive, RGS8-Gao inactive and RGS4-Gao reg inactive.
COc1ccc(OCCOC(=O)c2cccc(-n3cnnn3)c2)cc1 was read as RGS16-Gao HTS 4.0, GSH fluor inactive, RGS7-Gao reg 16.9, Avidin bead fluor inactive, RGS8-Gao 28.6, RGS4-Gao reg 14.7, Biotin-avidin inactive, RGS8-Gao single inactive, RGS7-Gao single inactive, RGS16-Gao conf inactive, RGS4-Gao confirm inactive and RGS19-Gao conf inactive.
Screening CCN1/C(=C/c2ccc3cccc(C)c3[n+]2CC)Sc2ccccc21 returned RGS16-Gao HTS inactive, GSH fluor inactive, RGS7-Gao reg 160.6[activator], Avidin bead fluor inactive, RGS8-Gao inactive, RGS4-Gao reg 195.8[activator], Biotin-avidin inactive, RGS8-Gao single inactive, RGS7-Gao single inactive, RGS16-Gao conf inactive, RGS4-Gao confirm inactive and RGS19-Gao conf inactive.
For CC1=NN(C(C#N)c2ccc([N+](=O)[O-])cc2)C(C)(C)C1 (stereo not drawn) the results were RGS16-Gao HTS inactive, RGS7-Gao reg inconclusive, Avidin bead fluor inactive, RGS8-Gao inactive and RGS4-Gao reg inactive.
Cc1ccc(C)c(NC(=O)c2ccccc2NS(=O)(=O)c2cc([N+](=O)[O-])ccc2C)c1 was read as RGS16-Gao HTS 188[activator], GSH fluor inactive, RGS7-Gao reg inactive, Avidin bead fluor inactive, RGS8-Gao inactive, RGS4-Gao reg inactive and RGS-Gao 104.
Screening COc1ccc(-n2cc(CNCC3CC(=O)N(C4CC4)C3)c(-c3ccccc3Cl)n2)cc1 (stereo not drawn) returned RGS16-Gao HTS inactive, GSH fluor inactive, RGS7-Gao reg inactive, Avidin bead fluor inactive, RGS8-Gao inactive and RGS4-Gao reg inactive.
Screening COc1ccc(NC(=O)CSc2ncnc3c2cnn3CCc2ccccc2)cc1 returned RGS16-Gao HTS -12.1, GSH fluor inactive, RGS7-Gao reg 0.3, Avidin bead fluor inactive, RGS8-Gao 19.3, RGS4-Gao reg -20.0, Biotin-avidin inactive, RGS8-Gao single inactive, RGS7-Gao single inactive, RGS16-Gao conf inactive, RGS4-Gao confirm inactive and RGS19-Gao conf inactive.
`CN(C)CCCN(C(=O)c1ccco1)c1nc2ccc(F)cc2s1` gave RGS16-Gao HTS inactive, GSH fluor inactive, RGS7-Gao reg inconclusive, Avidin bead fluor inactive, RGS8-Gao inactive and RGS4-Gao reg inactive.
`CCOC(=O)/C(C#N)=C/Nc1cc(C(=O)OCC)cc2c(OC)c(OC)ccc12` gave RGS16-Gao HTS -5.8, RGS7-Gao reg inconclusive, Avidin bead fluor inactive, RGS8-Gao 16.9, RGS4-Gao reg -4.8, Biotin-avidin inactive, RGS8-Gao single inactive, RGS7-Gao single inactive, RGS16-Gao conf inactive, RGS4-Gao confirm inactive and RGS19-Gao conf inactive.
For CCn1c(C)cc(/C=C2\SC(=O)N(CC(=O)Nc3ccc(C)c(C)c3)C2=O)c1C the results were RGS16-Gao HTS -95, GSH fluor inactive, RGS7-Gao reg -28, Avidin bead fluor inactive, RGS8-Gao 6.0, RGS4-Gao reg -95, Biotin-avidin inactive, RGS8-Gao single inactive, RGS7-Gao single inactive, RGS16-Gao conf inactive, RGS4-Gao confirm inactive and RGS19-Gao conf inactive.
